Values without a mark were called inactive. No rule for the calls is given here.

The target of this assay is Pantothenate synthetase (Mycobacterium tuberculosis (strain ATCC 25618 / H37Rv)) (UniProt P9WIL5). The assay is described as follows: Coupled enzyme confirmation of inhibitors against recombinant Mtb PanC (AID 375).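 Also: 0% = full reaction with vehicle and 100% = no enzyme background.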 Conditions: coupled enzyme assay; at 10 µM, stronger effect = higher value.
Pantothenate synthetase (Mycobacterium tuberculosis (strain ATCC 25618 / H37Rv)), sequence (P9WIL5 whole entry, looked up): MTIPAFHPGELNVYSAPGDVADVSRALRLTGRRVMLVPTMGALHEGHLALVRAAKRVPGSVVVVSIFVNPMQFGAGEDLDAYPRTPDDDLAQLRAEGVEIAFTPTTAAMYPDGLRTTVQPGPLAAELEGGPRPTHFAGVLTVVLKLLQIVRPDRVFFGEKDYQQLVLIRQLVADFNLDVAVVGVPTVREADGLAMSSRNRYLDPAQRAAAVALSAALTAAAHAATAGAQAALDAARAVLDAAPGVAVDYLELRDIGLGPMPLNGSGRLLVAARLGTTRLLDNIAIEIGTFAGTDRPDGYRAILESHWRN
For `Cc1cccc(CCNC(=O)CCc2nc(-c3ccccc3F)no2)c1`, the inhibition was 0%.

Take `CN(C1CCCCC1)S(=O)(=O)c1ccc(S(=O)(=O)N2CCCC2)cc1`: the inhibition was 0%.

`COc1ccc(OC)c(Nc2ncnc3c2cnn3-c2ccccc2)c1`: the inhibition is 0%.

With `Cc1ccc2oc(=O)c3cnn(CC(=O)NCCC(C)C)c3c2c1`, the inhibition is 0%.

`O=C(OCc1cc2ccccc2[nH]c1=O)c1ccco1`: the inhibition is 0%.

Take `COC(=O)c1ccc(-n2nnnc2SCc2nn[nH]n2)cc1`: the inhibition was 0%.

For `Cc1cc(Br)ccc1NC(=O)CNC(=O)CSc1n[nH]c(N)n1`, the inhibition was 6%.

In the case of `O=C(Cn1[nH]c(=O)c2ccccc2c1=O)OCC(=O)N1CCCc2ccccc21`, the inhibition is 5%.

As for `Cc1cc2nc(-c3ccco3)cc(C(F)(F)F)n2n1`, the inhibition was 0%.

For the compound `O=C(NCC1COc2ccccc2O1)c1ccc(NC(=O)c2ccco2)cc1` (stereo not given), the inhibition was 0%.

`Cn1nnc2cc(C(=O)N3CCCCCC3)ccc21`: the inhibition was 0%.

In the case of `Cc1cc(Cl)ccc1NC(=O)CSc1nnc(Cc2cccs2)n1Cc1ccco1`, the inhibition was 0%.

For `Cc1cccc(-n2c(N)c(C(=O)N3CCN(C)CC3)sc2=S)c1`, the inhibition was 1%.

On to `COc1ccc(CN(C)CC(=O)c2c(N)n(Cc3ccccc3)c(=O)n(C)c2=O)c(OC)c1`, for which the inhibition was 0%.

`CCCC(=O)Nc1ccc(NC(=O)C2CC2)cn1`: the inhibition was 2%.

Consider `Cn1cc(CC(=O)Nc2cccc(C#N)c2)c2ccccc21`, for which the inhibition is 6%.

As for `CCCc1cc(C(=O)Nc2ccc(C(C)=O)cc2)no1`, the inhibition was 0%.

Consider `COCCn1c(SCC(=O)Nc2ccc3c(c2)OCCO3)nc2c(c1=O)SC(C)C2` (stereo not given), for which the inhibition is 3%.

Regarding `O=C(CSc1nnnn1-c1ccc(Cl)cc1)NC(=O)Nc1ccc2c(c1)OCCO2`, the inhibition was 2%.

On to `CCOC(=O)N1CCN(Cc2cc(=O)oc3ccc4ccccc4c23)CC1`, for which the inhibition is 6%.

For the compound `Cc1cc(C)c(OCC(=O)Nc2ccc3c(c2)OCO3)cc1C`, the inhibition is 2%.

Take `C=CCSC1=C(C#N)C(c2ccccc2C)CC(=O)N1` (stereo not given): the inhibition was 0%.

As to `O=C(Sc1nnnn1C1CCCCC1)c1cccs1`, the inhibition was 0%.

With `CC1=C(C(N)=O)C(c2ccc(Cl)cc2Cl)n2ncnc2N1` (stereo not given), the inhibition is 0%.

Take `CCOC(=O)Nc1ccc(NS(=O)(=O)c2ccc(C)cc2)cc1`: the inhibition is 0%.

`NS(=O)(=O)c1cc2c(cc1Cl)NC=NS2(=O)=O`: the inhibition was 3%.

With `CCOC(=O)c1c(NC(=O)c2nn(CC)cc2Br)c(C#N)cn1-c1ccccc1`, the inhibition is 0%.

As for `Cc1cc(NC(=O)CSc2nccn2-c2ccc(F)cc2)no1`, the inhibition is 5%.

Consider `CC(C)CC(c1nnnn1CC1CCCO1)N1CCN(Cc2ccc3c(c2)OCO3)CC1` (stereo not given), for which the inhibition is 0%.

With `O=C(NCCN1C(=O)C2C3C=CC(C3)C2C1=O)Nc1ccccn1` (stereo not given), the inhibition was 0%.

In the case of `NC(=O)C1(N2CCCCC2)CCN(C2CC(=O)N(Cc3cccs3)C2=O)CC1` (stereo not given), the inhibition was 0%.

As to `CC1(C)O[C@@H]2C[C@H]3[C@@H]4CCC5=CC(=O)C=C[C@]5(C)[C@@]4(F)[C@@H](O)C[C@]3(C)[C@]2(C(=O)CO)O1`, the inhibition was 2%.

For the compound `CCn1c(CC(=O)Nc2cccc(OC)c2)nnc1SCC(=O)Nc1nccs1`, the inhibition was 0%.

Regarding `Cc1c(C(=O)OCCOC(C)C)[nH]c2c1C(=O)CC(c1ccco1)C2` (stereo not given), the inhibition is 0%.

`Cc1ccccc1CS(=O)(=O)Cc1ccc(C(=O)NCCCN2CCOCC2)o1`: the inhibition was 0%.

With `CC(=O)NC(Cc1cc(C)ccc1C)C(=O)N1CCN(C(=O)Nc2ccc(C(C)=O)cc2)CC1` (stereo not given), the inhibition was 0%.

As for `CNCCCN1c2ccccc2CCc2ccccc21`, the inhibition was 0%.

With `C=C(C)C1Cc2c(C)nn(-c3nc(C)cc(C)n3)c2C1` (stereo not given), the inhibition is 0%.

Regarding `Cn1cccc1Cc1nnc(SCC(=O)N2CCOCC2)n1-c1ccc(F)cc1`, the inhibition was 0%.

As to `Cc1ccc(C)c2[nH]c(=O)c(CCNC(=O)c3ccc(S(=O)(=O)N(C)C)cc3)cc12`, the inhibition was 0%.

The values are drawn from PubChem BioAssay.
